Reference: PubChem BioAssay (NCATS)
Results filed as inconclusive are left out. Unmarked numbers belong to inactive results. Activity calls are given as the source filed them. Calls come from the whole dose curve; as a rule, active = well fitted inhibition curve with a large enough effect; inconclusive = small, poorly fitted or top-dose-only effect; inactive = flat fitted curve, though single readings scatter.

test system: CRL-7250; experiment: Cytotoxic Profiling of Annotated Libraries Using Quantitative High-Throughput Screening (AID 1296008); details: Five cell lines viability, CellTiter-Glo ATP luminescence, 48-72 h; max response: active compounds read low; note: nearly all actives have a fitted effect of over 60% in size
Procedure, shortened: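 Cells exposed to compounds for 48 or 72 hr at 37 degrees Celsius. Viability read as ATP-coupled luminescence with CellTiter-Glo after 10 min at room temperature.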
% is set by controls: 0 for no effect and ±100 for the full control effect.

Row | SMILES | outcome | max response [%]
1 | C1=Cc2ccccc2C(=C2CCN(CCCCc3nn[nH]n3)CC2)c2ccccc21 | inactive | –
2 | COc1c(CCC(=O)O)cccc1O[C@@H]1O[C@H](CO)[C@@H](O)[C@H](O)[C@H]1O | inactive | –
3 | CC(=O)OCC(=O)[C@@]12O[C@@H]1C[C@H]1[C@@H]3CC=C4C[C@@H](O)CC[C@]4(C)[C@H]3CC[C@@]12C | – | 1.57
4 | O=C(O)c1cc(N(Cc2ccc(C3CCCCC3)cc2)C(=O)c2ccc(Oc3ccccc3)cc2)ccc1O | – | -16.9
5 | COc1ccc(CCO[C@@H]2O[C@H](CO[C@H]3OC[C@](O)(CO)[C@H]3O)[C@@H](OC(=O)/C=C/c3ccc(O)c(O)c3)[C@H](O[C@@H]3O[C@@H](C)[C@H](O)[C@@H](O)[C@H]3O)[C@H]2O)cc1OC | – | -14.2
6 | COc1ccc(S(=O)(=O)Nc2cc(Cl)cc(Cl)c2OC)cc1N1CCNCC1 | – | -0.811
7 | COC(=O)c1ccc2c(c1)[nH]c1ncnc(NCCCN3CCCCC3)c12 | – | -8.38
8 | CN1CCN(C2=Nc3ccccc3Nc3ccc(OS(=O)(=O)C(F)(F)F)cc32)CC1 | inactive | –
9 | CC[C@H](C)/C=C(C)/C=C/C1=CC2=CC(=O)[C@]3(C)OC(=O)[C@@H](C(C)=O)[C@@H]3C2=CO1 | – | -1.79
10 | CN1CC[C@@H](c2c(O)cc(O)c3c(=O)cc(-c4ccc(C(F)(F)F)cc4Cl)oc23)[C@@H]1CO | inactive | –
11 | CC(=O)O[C@@H]1CC[C@@]2(C)C(CC[C@]3(C)C2[C@H](O)C=C2[C@H]4[C@@H](C)[C@H](C)CC[C@]4(C)CC[C@]23C)[C@@]1(C)C(=O)O (some centres undefined) | – | -13.3
12 | COc1cc(/C=C2\CC[C@H]3COC[C@@H](c4cc(F)c(F)c(F)c4)N3C2=O)ccc1-n1cnc(C)c1 | – | 3.12
13 | CC/C=C\CC1C(=O)C=CC1(CCCCC1CCC(=O)O1)OC(C)=O (centres undefined) | inactive | –
14 | O=C(Nc1cccnc1)c1cc(-c2ccnc(F)c2)ccc1OCc1ccccc1 | – | -1.07
15 | C/C=C(\C)C(=O)OC1C[C@@]2(COC(C)=O)O[C@H]2/C=C\[C@@]2(C)O[C@@H]2[C@H]2OC(=O)C(COC(C)=O)=C12 (some centres undefined) | – | -2.2
16 | CCC/C=C/C=C/C1CC(O)C2(O)C(=O)OCC12 (centres undefined) | inactive | –
17 | C=C1C(=O)O[C@@H]2[C@H]1CC[C@H](C)[C@]1(CCC(=O)O1)C2(C)O (some centres undefined) | – | -3
18 | CCN(Cc1ccccc1)C(=O)Cn1c(=O)n(C)c2cnc(-c3ccccc3)nc21 | – | -1.74
19 | CC#CCn1c(N2CCCC(N)C2)nc2c1c(=O)n(Cc1nc(C)c3ccccc3n1)c(=O)n2C (centres undefined) | – | 0.556
20 | O=C1COC2(CCN(S(=O)(=O)c3ccc(-c4ccc5cccnc5c4)cc3)CC2)CN1C1CC1 | – | -2.24

Row | SMILES | outcome | max response [%]
21 | NS(=O)(=O)c1ccc(NC(=O)Nc2ccc(F)cc2)cc1 | inactive | –
22 | COC(=O)C(Cc1ccc(OCCn2c(=O)sc3cc(C(=O)c4ccccc4)ccc32)cc1)C(=O)OC | – | -17
23 | CC(C)(C)NC(=O)[C@H]1CC[C@H]2[C@@H]3CC[C@H]4NC(=O)CC[C@]4(C)[C@H]3CC[C@]12C | – | -10.4
24 | CC(=O)c1c(C)cc2cccc(O)c2c1O[C@@H]1O[C@H](CO)[C@@H](O)[C@H](O)[C@H]1O | – | -1.95
25 | O=C([C@@H](Cc1cccc(C(F)(F)F)c1)NS(=O)(=O)c1cc(F)c2c(c1)CCNC2)N1CCCC1 | inactive | –
26 | CC(C)(F)CC(NC(c1ccc(-c2ccc(S(C)(=O)=O)cc2)cc1)C(F)(F)F)C(=O)NC1(C#N)CC1 (centres undefined) | – | -1.34
27 | COC(=O)C[C@H]1C(C)(C)[C@H](OC(=O)c2ccccc2)C2CC3=C4CC(=O)O[C@@H](c5ccoc5)[C@]4(C)CCC3[C@@]1(C)C2=O (some centres undefined) | – | -6.86
28 | Cc1cccc(N2CCN(C(=O)c3cc(S(=O)(=O)N(C)C)ccc3N3CCCC3)CC2)c1C | – | -10.2
29 | Fc1ccc2c(CCNCc3cccc(OCC(F)(F)C(F)F)c3)c[nH]c2c1 | – | 4.88
30 | C=C1CC[C@H]2C(=C)CC[C@H]3C(=C)C(=O)O[C@@H]3[C@@H]12 | – | -11.6
31 | CCCCC1CCC(c2nc(-c3ccncc3)no2)CC1 (centres undefined) | – | -23.2
32 | COC1C=C(C)C(O)(CO)C2(C)CCCC(C)(C)C12 (centres undefined) | inactive | –
33 | CC(C)OC(=O)N1CCC(Oc2ncnc3c2cnn3-c2ccc(S(C)(=O)=O)cc2F)CC1 | inactive | –
34 | CC(=O)O[C@@H]1CC2C(C)(C)C(=O)C=C[C@]2(C)C2CC[C@@]3(C)[C@H](c4ccoc4)OC(=O)[C@H]4O[C@]43[C@@]21C (some centres undefined) | inactive | –
35 | O=C(NCC1CCN(Cc2cccc(Cl)c2)CC1)[C@@H]1CCCN(c2ncnc3c2nc2n3CCCC2)C1 | – | 4.3
36 | CC(C)(Cc1nc(-c2ccc(O)cn2)no1)C(=O)NC1=C(C(=O)O)CCCC1 | – | -1.84
37 | CCCN(CCc1ccsc1)C1CCc2c(O)cccc2C1 (centres undefined) | – | 4.38
38 | COc1cc(F)c(C(C)C)cc1-c1ccc(C(F)(F)F)cc1CN1C(=O)OC(c2cc(C(F)(F)F)cc(C(F)(F)F)c2)C1C (centres undefined) | – | 3.77
39 | COC(=O)/C=C/C=C/C(=O)OC1C=C2COC(=O)C2(O)C2(C)CCCC(C)(C)C12 (centres undefined) | inactive | –
